Results: PubChem BioAssay (NCATS)
Records with an inconclusive call do not appear. Entries that show only a call come without a potency. Values without a mark were called inactive. Activity calls are given as the source filed them. Calls come from the whole dose curve; as a rule, active = well fitted cell-killing curve with a large enough effect; inconclusive = small, poorly fitted or top-dose-only effect, or effect the other way; inactive = no such curve, though single readings can be large or run the other way.

Tests used:
[1] = Viability qHTS for spleen associated tyrosine kinase inhibitor (SYKi) naive MV4-11 cells (AID 1963823); conditions: MV4-11 AML viability, CellTiter-Glo luminescence, 72 h; series mostly up to 45 µM; note: nearly all actives have a fitted effect of over 40% in size
Outline: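 qHTS, SYK inhibitor-naive MV4-11; 500 cells/well; 72 hr compound exposure, 37 C; CellTiter-Glo added, 10 min RT; luminescence read.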

[2] = Viability qHTS for spleen associated tyrosine kinase inhibitor (SYKi) drug resistant MV4-11 cells (AID 1963824); conditions: SYKi-resistant MV4-11 viability, CellTiter-Glo, 72 h; series mostly up to 45 µM; note: nearly all actives have a fitted effect of over 35% in size
Outline: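 SYK-inhibitor-resistant MV4-11 AML cells were seeded at 500 per well onto compound and cultured 72 hours (37 °C, 5% CO2). CellTiter-Glo was then added, and after 10 min at room temperature, luminescence gave viability.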
Potency is the fitted concentration of half-maximal effect.

Compound | Potency [1] | Potency [2] | viability (% of control) [1] | viability, % of control [2]
COc1cc(O)cc(OC2OC(CO)C(O)C(O)C2O)c1 (centres undefined) | inactive | inactive |  | 
CC1=CC(=O)CC(C)(C)C1CO[C@@H]1O[C@H](CO)[C@@H](O)[C@H](O)[C@H]1O (some centres undefined) | inactive | inactive |  | 
Cc1ccc(S(=O)(=O)c2ccc([N+](=O)[O-])o2)cc1 | 461 nM (active) | 411 nM (active) |  | 
O=C(Nc1ccc(C(O)(C(F)(F)F)C(F)(F)F)cc1)c1ccc(C(F)(F)F)cc1 | 1840 nM (active) | 1840 nM (active) |  | 
CCC[C@@]1(CCc2ccccc2)CC(O)=C([C@H](CC)c2cccc(NS(=O)(=O)c3ccc(C(F)(F)F)cn3)c2)C(=O)O1 | 20600 nM (active) | 23100 nM (active) |  | 
C=C1CCC2C(C)(C(=O)OC)CCCC2(C)C1CCC(C)CC(=O)O (centres undefined) | inactive | inactive |  | 
C[C@@H]1O[C@@H](OC[C@H]2O[C@@H](OCCc3ccccc3)[C@H](O)[C@@H](O)[C@@H]2O)[C@H](O)[C@H](O)[C@H]1O | inactive | inactive |  | 
CC(=O)C1=C(O)C=C2Oc3c(C(C)=O)c(O)c(C)c(O)c3[C@]2(C)C1=O | inactive | inactive |  | 
CC1(C(=O)Nc2ccc(F)nc2)CCCN1c1nc(Nc2cc(C3CC3)[nH]n2)c2cccn2n1 (centres undefined) | 1460 nM (active) | 1640 nM (active) |  | 
CN(C)S(=O)(=O)c1ccc2c(c1)/C(=C/c1cc3c([nH]1)CCCC3)C(=O)N2 | 820 nM (active) | 1640 nM (active) |  | 
CCC(CC)C(=O)OC12C(OC(=O)C(C)C)C(C)C3(O)C(C=C(CO)CC4(O)C(=O)C(C)=CC43)C1C2(C)C (centres undefined) | 28.2 nM (active) | 10 nM (active) |  | 
CC1CC(O)C2(C)C(C(=O)O)=CCCC2C1(C)CCc1ccoc1 (centres undefined) | inactive | inactive |  | 
CC[C@H](CO)Nc1nc(NCc2ccc(-c3ccccn3)cc2)c2ncn(C(C)C)c2n1 | 130 nM (active) | 259 nM (active) |  | 
Cc1cc(Nc2cc(C)c(C#N)c(NC(C)CCCC(C)(C)O)n2)n[nH]1 (centres undefined) | 259 nM (active) | 411 nM (active) |  | 
O=C(CCc1ccccc1)c1c(O)c([C@@H]2O[C@H](CO)[C@@H](O)[C@H](O)[C@H]2O)c(O)c([C@@H]2O[C@H](CO)[C@@H](O)[C@H](O)[C@H]2O)c1O | inactive | inactive |  | 
C/C=C1\[C@H](O[C@@H]2O[C@H](CO)[C@@H](O)[C@H](O)[C@H]2O)OC=C(C(=O)OCCc2ccc(O)cc2)[C@H]1CC(=O)OCCc1ccc(O)cc1 | inactive | inactive |  | 
CCCc1c(C(C)C)nc(C(C)C)c([C@@H](C)O)c1-c1ccc(F)cc1O | 9200 nM (active) | 8200 nM (active) |  | 
C=CCN(/C=C1\C(=O)OC(COC)C2(C)C1=C(O)C(=O)C1=C2C(OC(C)=O)CC2(C)C(=O)CCC12)CC=C (centres undefined) | 13000 nM (active) | 20600 nM (active) |  | 
O=C(Nc1ccc(Cl)cc1F)c1ccccc1O | 9200 nM (active) | 7310 nM (active) |  | 
COc1cc(N2CCC(O)CC2)ccc1Nc1nc(Nc2ccccc2S(=O)(=O)C(C)C)c2[nH]cnc2n1 | 1300 nM (active) | 2060 nM (active) |  | 
CC1(CO)CC[C@]2(C(=O)O[C@@H]3O[C@H](CO)[C@@H](O)[C@H](O)[C@H]3O)CC[C@]3(C)C(=CCC4[C@@]5(C)C[C@H](O)[C@H](O[C@@H]6OC[C@@H](O)[C@H](O)[C@H]6O)[C@@](C)(CO)C5CC[C@]43C)C2C1 (some centres undefined) |  |  | 88.9% [at 9.25 µM] | 101% [at 9.25 µM]

Compound | Potency [1] | Potency [2] | viability (% of control) [1] | viability, % of control [2]
OC[C@@]1(O)CO[C@H](OC[C@H]2O[C@@H](OC(CCCCc3ccc(O)cc3)CCc3ccc(O)cc3)[C@H](O[C@H]3OC[C@](O)(CO)[C@H]3O)[C@@H](O)[C@@H]2O)[C@@H]1O (some centres undefined) | inactive | inactive |  | 
O=C1C(Cl)=C(N2CCOCC2)C(=O)N1c1ccc(Cl)c(Cl)c1 | 5630 nM (active) | 5020 nM (active) |  | 
COc1ccc(CC(NC(C)=O)C(=O)O)cc1 (centres undefined) | inactive | inactive |  | 
C[C@H](/C=C/[C@@]1(O)[C@H](C)CC(=O)CC1(C)C)O[C@@H]1O[C@H](CO[C@@H]2OC[C@@H](O)[C@H](O)[C@H]2O)[C@@H](O)[C@H](O)[C@H]1O | inactive | inactive |  | 
CC1CCC2C(C(=O)O)=CC3C(O)C(C)(C)CC123 (centres undefined) | inactive | inactive |  | 
CC1(C)CC[C@]2(C(=O)O)CC[C@]3(C)C(=CCC4[C@@]5(C)CC[C@H](O[C@@H]6O[C@H](C(=O)O)[C@@H](O)[C@H](O[C@@H]7O[C@H](CO)[C@H](O)[C@H](O)[C@H]7O)[C@H]6O[C@@H]6O[C@H](CO)[C@@H](O)[C@H](O)[C@H]6O)C(C)(C)C5CC[C@]43C)[C@@H]2C1 (some centres undefined) |  |  | 77.5% [at 4.97 µM] | 75.1% [at 4.97 µM]
CS(=O)(=O)NCC1CCC(Nc2nc3c(s2)CCSc2ccccc2-3)CC1 (centres undefined) | 2310 nM (active) | 4610 nM (active) |  | 
Nc1ccc(-c2cccc3c(=O)cc(N4CCOCC4)oc23)cc1 | 9200 nM (active) | 7310 nM (active) |  | 
COCC1OC(OC(C)(C)C2CCC3(C)C=C(C4CCC5C4(C)CC(O)C4OC(C(C)(C)OC6OC(CO)C(O)C(O)C6NC(C)=O)CCC45C)CCC3O2)C(NC(C)=O)C(O)C1O (centres undefined) |  |  | 92.4% [at 9.25 µM] | 108% [at 9.25 µM]
C=C1CC[C@@H]2[C@](C)(CO)[C@H](O)CC[C@@]2(C)[C@@H]1/C=C/C1=CCOC1=O | inactive | inactive |  | 
O=C1N=C(O)S/C1=C\c1ccc2nccnc2c1 | 13000 nM (active) | 13000 nM (active) |  | 
CC1(C(=O)O)CCCC2(C)C1CCC13CC(CCC21)C1(CO)OC31 (centres undefined) | inactive | inactive |  | 
COc1cc(-c2cccc(O)c2)cc2c1OCO2 | inactive | inactive |  | 
COC1=CC(=O)C[C@@H](C)[C@@]12Oc1c(Cl)c(OC)cc(OC)c1C2=O | inactive | inactive |  | 
CC(C)(O[C@@H]1O[C@H](CO)[C@@H](O)[C@H](O)[C@H]1O)C(OC(=O)/C=C\c1ccc(O)cc1)C(=O)OCc1ccc(O[C@@H]2O[C@H](CO)[C@@H](O)[C@H](O)[C@H]2O)cc1 (some centres undefined) | inactive | inactive |  | 
CC1(C)C[C@H](O)C[C@@]2(C)[C@H]1[C@H](O)C=C1COC(=O)[C@@]12O | inactive | inactive |  | 
CCC(C)C(=O)OC[C@H]1O[C@H](O[C@H]2O[C@H](CO)[C@@H](O)[C@H](O)[C@H]2O)[C@H](O)[C@@H](O)[C@@H]1O (some centres undefined) | inactive | inactive |  | 
COc1ccc(OC2OC(CO[C@@H]3O[C@@H](C)[C@H](O)[C@@H](O)[C@H]3O)C(O)C(O)C2O)cc1OC (some centres undefined) | inactive | inactive |  | 
CC(=O)OC1C=C(C(=O)O)C2(CO)CCC(C)C(C)(CCc3ccoc3)C2C1 (centres undefined) | inactive | inactive |  | 
C=CC(C)(O)CC/C=C(\C)C(=O)OC1CC2(C(=O)O)CCC3(C)C(=CCC4C5(C)CCC(OC6OC(COC7OCC(O)C(O)C7O)C(O)C(OC7OCC(O)C(O)C7O)C6OC6OC(CO)C(O)C(O)C6OC6OCC(O)C(O)C6O)C(C)(C)C5CCC43C)C2CC1(C)C (centres undefined) |  |  | 73.5% [at 9.25 µM] | 68% [at 9.25 µM]
OCC1=CC[C@@H]2C=CO[C@@H](O[C@@H]3O[C@H](CO)[C@@H](O)[C@H](O)[C@H]3O)[C@H]12 | inactive | inactive |  | 
